# The source made the active and inactive calls. Rule for the calls: active = hit-call score of the fitted dose curve at least 0.9, where 1 is the maximum; inactive = score below 0.9.
# Assay: ATG_FoxO_CIS: Attagene CIS-FACTORIAL HepG2 Assay for human Forkhead box O (FoxO) (AID 2282943)
# Details: HepG2 Attagene cis-reporter, FoxO element, mRNA; actives raise or lower the signal
# Description: ATG_CIS is a cell-based, multiplexed-readout assay that uses HepG2, a human liver cell line, with measurements taken at 24 hours after chemical dosing in a 24-well plate.ATG_FoxO_CIS is one of 52 assay component(s) measured or calculated from the ATG_CIS assay. It is designed to make measurements of mRNA induction, a form of inducible reporter, as detected with fluorescence intensity signals by Reverse transcription polymerase chain reaction (RT-PCR) and Capillary electrophoresis technology.Data from the assay component ATG_FoxO_CIS was analyzed into 1 assay endpoint. This assay endpoint, ATG_FoxO_CIS, was analyzed with bidirectional fitting relative to DMSO as the negative control and baseline of activity. Using a type of inducible reporter, measures of mRNA for gain or loss-of-signal activity can be used to understand the reporter gene at the transcription factor-level as they relate to the gene FOXO1 and FOXO3. Furthermore, this assay endpoint can be referred to as a primary readout, because this assay has produced multiple assay endpoints where this one serves a reporter gene function. To generalize the intended target to other relatable targets, this assay endpoint is annotated to the dna binding intended target family, where the subfamily is forkhead box protein.
# Human liver HepG2 cells are transiently transfected with multiple reporter transcription units (MRTUs) in 6-well plates using FuGene 6 reagent (Roche; 3 ml FuGene/1 mg DNA). The MRTU constructs are regulated by a cis-regulating element (promoter). […] A major difference between the CIS and TRANS system is that in CIS activities of endogenous TFs are measured, whereas the TRANS assay evaluates changes in activities of exogenous, chimeric NR-Gal4 proteins. […] At the end of 24 hour incubation, total RNA was isolated using TriZol reagent (Invitrogen). The isolated RNA is then reverse-transcribed using oligo(dT) primer and Mo-MLV reverse transcriptase (Invitrogen) with DNAse I (Ambion) treatment for 30 min. The one-tenth of the produced cDNA was amplified by PCR using Taq DNA polymerase (Invitrogen) and two reporter sequence-specific primers. The PCR products were fluorescently labeled by primer extension with 6-arboxyfluorescein (6-FAM) 5'-labeled reporter sequence-specific primer (2 min at 95 C, 20 s at 68 C and 10 min at 72 C) and these products were digested with 5U of HpaI (New England Biolabs) for 2h at 37 C. The fragments were purified using Qiaquick PCR columns (Qiagen), analyzed on an ABI 3130xL genetic analyzer (Applied Biosystems) with peak positions identified by using a set of X-rhodamine (ROX)-labeled MapMarker1000 molecular weight standards (BioVentures). The raw capillary electrophoresis data was processed using Attagraph software (Attagene).
row,SMILES,outcome
1,CC(C)=CCCC(C)CCOC(=O)C(C)C (stereo not given),inactive
2,CNC(=S)NC,inactive
3,FC1CC(F)(F)C(F)(F)C1(F)F (stereo not given),inactive
4,CCCCCCCOC(=O)c1ccccc1C(=O)OCCCCCCC,inactive
5,O=C(O)C(F)(OC(F)(F)C(F)(OC(F)(F)C(F)(F)C(F)(F)F)C(F)(F)F)C(F)(F)F (stereo not given),inactive
6,O=C(Cl)C(F)(F)C(F)(F)C(F)(F)C(F)(F)C(F)(F)C(F)(F)C(F)(F)C(F)(F)F,inactive
7,OCC(F)(F)C(F)(F)C(F)(F)C(F)(F)C(F)(F)C(F)(F)F,inactive
8,CC(Cc1ccc(O)c(O)c1)C(C)Cc1ccc(O)c(O)c1 (stereo not given),inactive
9,CS(C)(=O)=O,inactive
10,CO[Si](OC)(c1ccccc1)c1ccccc1,inactive
11,C=CC(F)(F)C(F)(F)C(F)(F)C(F)(F)C(F)(F)C(F)(F)C(F)(F)C(F)(F)C=C,inactive
12,CCc1ccc(C(c2ccc(CC)cc2)C(Cl)Cl)cc1,inactive
13,FC(F)(F)C(F)(F)CNCC(F)(F)C(F)(F)F,inactive
14,N=C(N)C(F)(F)C(F)(F)C(F)(F)C(F)(F)C(F)(F)C(F)(F)C(F)(F)F,inactive
15,CCCCCCOC(=O)c1ccccc1,inactive
16,CCN(Cc1cccc(S(=O)(=O)O)c1)c1ccc(C(=C2C=CC(=[N+](CC)Cc3cccc(S(=O)(=O)O)c3)C=C2)c2ccc(O)cc2S(=O)(=O)[O-])cc1,inactive
17,CCO[Si](CCC(F)(F)C(F)(F)C(F)(F)C(F)(F)C(F)(F)C(F)(F)F)(OCC)OCC,inactive
18,O=C(O)C(F)(F)C(F)(F)C(F)(F)C(F)(F)C(F)(F)C(F)(F)C(F)(F)C(F)(F)C(F)(F)C(F)(F)C(F)(F)C(F)(F)F,inactive
19,O=P(O)(O)OCCC(F)(F)C(F)(F)C(F)(F)C(F)(F)C(F)(F)C(F)(F)F,inactive
20,Cc1ccc(S(=O)(=O)NCl)cc1,inactive

row,SMILES,outcome
1,O=C(O)C(F)(OC(F)(F)C(F)(OC(F)(F)C(F)(OC(F)(F)C(F)(F)C(F)(F)F)C(F)(F)F)C(F)(F)F)C(F)(F)F (stereo not given),inactive
2,NC(=O)C(F)(F)C(F)(F)C(F)(F)C(F)(F)F,inactive
3,COC(=O)CCC(F)(F)C(F)(F)C(F)(F)C(F)(F)F,inactive
4,Nc1ccc([N+](=O)[O-])cc1O,inactive
5,CCCCOc1ccc(N)cc1,inactive
6,C#C[C@]1(O)CC[C@H]2[C@@H]3CCc4cc(OC)ccc4[C@H]3CC[C@@]21C,inactive
7,FC(F)(F)C(F)(F)C(F)(F)C(F)(F)C(F)(F)C(F)(F)CCS,inactive
8,O=C(OCCOCCOCCOC(=O)c1ccccc1)c1ccccc1,inactive
9,CC(CCl)OP(=O)(OC(C)CCl)OC(C)CCl (stereo not given),inactive
10,FC(F)(F)C(F)(F)C(F)(F)CI,inactive
11,CCCCCCCCCCCCCCCC[N+](C)(C)Cc1ccccc1,inactive
12,CCCCCCC(C)OC(=O)CCCCC(=O)OC(C)CCCCCC (stereo not given),inactive
13,O=C(O)C=C(C(F)(F)F)C(F)(F)F,inactive
14,FC(F)(Br)C(F)(F)C(F)(F)C(F)(F)C(F)(F)C(F)(F)Br,inactive
15,C=CC(=O)OCC(F)(F)C(F)(F)C(F)(F)C(F)(F)C(F)(F)C(F)(F)C(F)(F)F,inactive
16,OCC(F)(F)C(F)(F)C(F)(F)F,inactive
17,CC(C)(C)C(=O)CC(=O)C(F)(F)C(F)(F)C(F)(F)F,inactive
18,FC(F)(F)C(F)(F)C(F)(F)C(F)(F)C(F)(F)CCI,inactive
19,Nc1cc(Cl)c(N)c(Cl)c1,inactive
20,[Co],inactive

# Reference: PubChem BioAssay (EPA / NIEHS)
